# Data published in PubChem BioAssay (NCI).
# About 83,000 compounds went through this panel and 20% of them were active in at least one assay; those are over-represented in the sample as a whole.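 Plates (96-well) were seeded with cells, treated with compound at one concentration, and incubated for 48 hours before percent growth was determined.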 The source made the active and inactive calls. The calls were made as follows: active = growth percent below 10; inactive = the rest.
# Test system: SNB-19 CNS
# Assay: NCI-60 one-dose screen, 48 h (100 = growth as untreated, 0 = no growth, -100 = all killed)
# Conditions: 10 µM unless noted
row,Structure (SMILES),growth
1,COc1cc(C2CC(=O)Nc3c2cc(Br)c2ccccc32)cc(Br)c1OC (centres undefined),60.7% (inactive)
2,CCOC(=O)c1ccccc1OC(=O)NNc1ccccc1,90.7% (inactive)
3,C=CC1=C(C(=O)O)N2C(=O)[C@@H](NC(=O)/C(=N\O)c3csc(N)n3)[C@H]2SC1 (stereo in doubt),114% (inactive)
4,CN1CCN(CC(=O)Nc2nc3c(s2)Nc2cc(Cl)c(Cl)cc2NC3=O)CC1,104% (inactive)
5,N=c1ccn2c(n1)O[C@@H]1[C@@H](O)[C@H](CO)O[C@@H]12,64.8% (inactive)
6,CCCc1cc(=O)n2c(C(=O)Nc3ccccc3OC)c(C(=O)Nc3ccc(F)cc3)sc2n1,26.7% [30 µM] (inactive)
7,COc1ccc(-c2cn(-c3ccccc3)c(-c3ccccc3)n2)cc1OC,117% (inactive)
8,CC(c1cc(Cl)ccc1O)c1cc(Cl)ccc1O,68.5% (inactive)
9,COc1c(O)cc2oc3cc(O)c(CC=C(C)C)c(O)c3c(=O)c2c1C/C=C(\C)CCC=C(C)C,80.5% (inactive)
10,CC[C@@H]1OC(=O)[C@H](C)[C@@H](O[C@H]2C[C@@](C)(OC)[C@@H](O)[C@H](C)O2)[C@H](C)[C@@H](O[C@@H]2O[C@H](C)C[C@H](N(C)C)[C@H]2O)[C@](C)(O)C[C@@H](C)[C@@H]2N[C@@H](COCCOC)O[C@H]([C@H]2C)[C@]1(C)O,104% (inactive)
11,Cc1cc(C)c(OC(=O)CSc2nc3ccccc3c(=O)n2CCc2ccccc2)cc1C,103% (inactive)
12,O=C1Cc2cc(CCn3cncn3)c(Cl)cc2N1,74.4% (inactive)
13,COc1cccc(/C=C2\COc3ccc(O)c(O)c3C2=O)c1OC,31.6% (inactive)
14,CCC1=C(c2ccc(OC)cc2)C(C)Oc2cc(OC(C)=O)ccc21 (centres undefined),88.6% (inactive)
15,Cc1ccc(C=C2C(Cl)=C(Cl)C(Cl)=C2Cl)cc1,-78.3% (active)
16,C/C(=C\CCc1ccoc1)CC/C=C(\C)CCCN1CCC(CO)CC1,76.2% (inactive)
17,CCCCCCC/C(=N\N=C(N)N)c1ccc(O)cc1,37.1% (inactive)
18,C=CCCCCCCCCC(=O)[O][Sn]([CH2]CCC)([CH2]CCC)[CH2]CCC,-79.2% (active)
19,CCOc1cccc(C2CC(=O)Nc3cc4c(cc32)OCO4)c1 (centres undefined),100% (inactive)

row,Structure (SMILES),growth
1,Cc1nc2cc(NC(=O)CN3CCN(CCN4C(=O)c5cccc6cccc(c56)C4=O)CC3)ccc2s1,44.7% (inactive)
2,OCCOc1c(Cl)cc(Cl)cc1Cl,94.2% (inactive)
3,Nc1c2ccccc2nc2ccccc12 (tested in a mixture with another compound),29.4% (inactive)
4,CCOc1nc(-c2ccccc2)cc2c(O)c(C(=O)n3nc(C)cc3C)[nH]c(=O)c12,102% (inactive)
5,Nc1cc(Cl)c(S(N)(=O)=O)cc1S(N)(=O)=O,113% (inactive)
6,CCCCCCCC/C=C\CCCCCCCCOc1ccccc1CC(=O)NCC[N+]1(C)CCCC1,60.4% (inactive)
7,O=C(Nc1nc2ccccc2s1)c1cc(-c2ccc(F)cc2)n2nc(-c3ccccc3)cc2n1,71.3% (inactive)
8,CCCCn1c(Cc2ccc(Cl)cc2)nc2cc(OC)c(OC)cc2c1=O,150% (inactive)
9,C=C1c2c(C)nn(-c3ccc(C#CCOC4OC(CO)C(O)C(O)C4O)cc3)c2N(C)C23C[C@H]1C1(C)c4c(C)nn(-c5ccc(C#CCOC6OC(CO)C(O)C(O)C6O)cc5)c4N(C)C(C)(C[C@H]12)C3 (some centres undefined),2.15% (active)
10,O=C1OC(c2ccc(-c3ccccc3)cc2)=C/C1=C/c1cccs1,131% (inactive)
11,CO[C@H]1CC(O[C@@H]2/C(C)=C/C[C@@H]3C[C@@H](C[C@]4(CC[C@H](C)[C@@H](C5CCCCC5)O4)O3)OC(=O)[C@@H]3C=C(C)/C(=N/O)[C@H]4OC/C(=C\C=C\[C@@H]2C)[C@]43O)O[C@@H](C)C1O (some centres undefined),-96.6% (active)
12,COc1cc2c(cc1OC)C1CCN3C(=O)CCC3N1CC2 (centres undefined),111% (inactive)
13,COC1CC2CCC(C)C(O)(O2)C(=O)C(=O)N2CCCCC2C(=O)OC(C(C)CC2CCC(O)C(OC)C2)CC(=O)C(C)C=C(C)C(O)C(OC)C(=O)C(C)CC(C)/C=C/C=C/C=C1C (centres undefined),38.1% (inactive)
14,Cc1cc(N2CCOCC2)nc(N2CCOCC2)n1,99.7% (inactive)
15,NNC(=O)C1CC2c3ccccc3C1c1ccccc12 (centres undefined),107% (inactive)
16,CN(C)c1ccc2[nH]c3c(C(N)=O)cc(=O)c(=O)c=3oc2c1,74.4% (inactive)
17,CCC[C@H](N[C@@H](C)C(=O)N1[C@H](C(=O)O)C[C@@H]2CCCC[C@@H]21)C(=O)OCC,104% (inactive)
18,O=C(/C(=C/c1cccc([N+](=O)[O-])c1)c1ccccc1)c1ccccc1,77% (inactive)

# Test system: U251 CNS
# Assay: as above
# Conditions: 10 µM unless noted
row,Structure (SMILES),growth
1,COc1cc(C2CC(=O)Nc3c2cc(Br)c2ccccc32)cc(Br)c1OC (centres undefined),17.2% (inactive)
2,CCOC(=O)c1ccccc1OC(=O)NNc1ccccc1,83.2% (inactive)
3,C=CC1=C(C(=O)O)N2C(=O)[C@@H](NC(=O)/C(=N\O)c3csc(N)n3)[C@H]2SC1 (stereo in doubt),92.1% (inactive)
4,CN1CCN(CC(=O)Nc2nc3c(s2)Nc2cc(Cl)c(Cl)cc2NC3=O)CC1,95% (inactive)
5,N=c1ccn2c(n1)O[C@@H]1[C@@H](O)[C@H](CO)O[C@@H]12,52.2% (inactive)
6,CCCc1cc(=O)n2c(C(=O)Nc3ccccc3OC)c(C(=O)Nc3ccc(F)cc3)sc2n1,14.7% [30 µM] (inactive)
7,COc1ccc(-c2cn(-c3ccccc3)c(-c3ccccc3)n2)cc1OC,29.2% (inactive)
8,CC(c1cc(Cl)ccc1O)c1cc(Cl)ccc1O,19.2% (inactive)
9,COc1c(O)cc2oc3cc(O)c(CC=C(C)C)c(O)c3c(=O)c2c1C/C=C(\C)CCC=C(C)C,24.1% (inactive)
10,CC[C@@H]1OC(=O)[C@H](C)[C@@H](O[C@H]2C[C@@](C)(OC)[C@@H](O)[C@H](C)O2)[C@H](C)[C@@H](O[C@@H]2O[C@H](C)C[C@H](N(C)C)[C@H]2O)[C@](C)(O)C[C@@H](C)[C@@H]2N[C@@H](COCCOC)O[C@H]([C@H]2C)[C@]1(C)O,96.6% (inactive)
11,Cc1cc(C)c(OC(=O)CSc2nc3ccccc3c(=O)n2CCc2ccccc2)cc1C,74.1% (inactive)
12,O=C1Cc2cc(CCn3cncn3)c(Cl)cc2N1,73.4% (inactive)
13,COc1cccc(/C=C2\COc3ccc(O)c(O)c3C2=O)c1OC,10.9% (inactive)
14,CCC1=C(c2ccc(OC)cc2)C(C)Oc2cc(OC(C)=O)ccc21 (centres undefined),-0.227% (active)
15,Cc1ccc(C=C2C(Cl)=C(Cl)C(Cl)=C2Cl)cc1,-86.3% (active)
16,C/C(=C\CCc1ccoc1)CC/C=C(\C)CCCN1CCC(CO)CC1,40% (inactive)
17,CCCCCCC/C(=N\N=C(N)N)c1ccc(O)cc1,30.7% (inactive)
18,C=CCCCCCCCCC(=O)[O][Sn]([CH2]CCC)([CH2]CCC)[CH2]CCC,-74% (active)
19,CCOc1cccc(C2CC(=O)Nc3cc4c(cc32)OCO4)c1 (centres undefined),85.1% (inactive)

row,Structure (SMILES),growth
1,Cc1nc2cc(NC(=O)CN3CCN(CCN4C(=O)c5cccc6cccc(c56)C4=O)CC3)ccc2s1,43.4% (inactive)
2,OCCOc1c(Cl)cc(Cl)cc1Cl,103% (inactive)
3,Nc1c2ccccc2nc2ccccc12 (tested in a mixture with another compound),13.7% (inactive)
4,CCOc1nc(-c2ccccc2)cc2c(O)c(C(=O)n3nc(C)cc3C)[nH]c(=O)c12,99.5% (inactive)
5,Nc1cc(Cl)c(S(N)(=O)=O)cc1S(N)(=O)=O,100% (inactive)
6,CCCCCCCC/C=C\CCCCCCCCOc1ccccc1CC(=O)NCC[N+]1(C)CCCC1,47.6% (inactive)
7,O=C(Nc1nc2ccccc2s1)c1cc(-c2ccc(F)cc2)n2nc(-c3ccccc3)cc2n1,18.2% (inactive)
8,CCCCn1c(Cc2ccc(Cl)cc2)nc2cc(OC)c(OC)cc2c1=O,88.5% (inactive)
9,C=C1c2c(C)nn(-c3ccc(C#CCOC4OC(CO)C(O)C(O)C4O)cc3)c2N(C)C23C[C@H]1C1(C)c4c(C)nn(-c5ccc(C#CCOC6OC(CO)C(O)C(O)C6O)cc5)c4N(C)C(C)(C[C@H]12)C3 (some centres undefined),-35% (active)
10,O=C1OC(c2ccc(-c3ccccc3)cc2)=C/C1=C/c1cccs1,100% (inactive)
11,CO[C@H]1CC(O[C@@H]2/C(C)=C/C[C@@H]3C[C@@H](C[C@]4(CC[C@H](C)[C@@H](C5CCCCC5)O4)O3)OC(=O)[C@@H]3C=C(C)/C(=N/O)[C@H]4OC/C(=C\C=C\[C@@H]2C)[C@]43O)O[C@@H](C)C1O (some centres undefined),-87.6% (active)
12,COc1cc2c(cc1OC)C1CCN3C(=O)CCC3N1CC2 (centres undefined),112% (inactive)
13,COC1CC2CCC(C)C(O)(O2)C(=O)C(=O)N2CCCCC2C(=O)OC(C(C)CC2CCC(O)C(OC)C2)CC(=O)C(C)C=C(C)C(O)C(OC)C(=O)C(C)CC(C)/C=C/C=C/C=C1C (centres undefined),35.8% (inactive)
14,Cc1cc(N2CCOCC2)nc(N2CCOCC2)n1,102% (inactive)
15,NNC(=O)C1CC2c3ccccc3C1c1ccccc12 (centres undefined),110% (inactive)
16,CN(C)c1ccc2[nH]c3c(C(N)=O)cc(=O)c(=O)c=3oc2c1,35.4% (inactive)
17,CCC[C@H](N[C@@H](C)C(=O)N1[C@H](C(=O)O)C[C@@H]2CCCC[C@@H]21)C(=O)OCC,93.6% (inactive)
18,O=C(/C(=C/c1cccc([N+](=O)[O-])c1)c1ccccc1)c1ccccc1,56.3% (inactive)
